The list is not random: actives were taken first. Their share in the collection is about 10%.
MCF10A rerep: inducers of DNA re-replication in MCF 10A breast cells | MCF 10A DNA re-replication, Hoechst nuclear intensity, 48 h | Potency, µM (titrated, usually from 46.1 µM), without a hit: at the highest dose activity, positive = re-replication, hits mostly activators | 350,000 compounds, 2.9% hits | AID 624296; note: % of control where 0% means no effect; nearly all actives have a fitted effect of over 50% in size
KB-3-1 cytotox: kills parental KB-3-1 adenocarcinoma cells; KB-3-1 viability, CellTiter-Glo ATP luminescence, 72 h; Potency, µM (top dose mostly 46.1 µM), usual class: cytotoxic; 400,000 compounds, 1.4% hits; note: % is set by controls: 0 for no effect and ±100 for the full control effect; nearly all actives have a fitted effect of over 60% in size
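Viability of parental KB-3-1 cells, measured by CellTiter-Glo luminescence, followed a 72 h incubation at 37 °C with pinned compounds in phenol-red-free DMEM containing 10% FBS.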
SW480 rerep: DNA re-replication induction in SW480 cells; Potency, µM (titrated, usually from 46.1 µM), for inactives: at the highest dose re-replication activation, most hits filed as activators; SW480 DNA re-replication, Hoechst DNA content imaging, 48 h; AID 624297; 340,000 compounds, 1.8% hits; note: % of control where 0% means no effect; nearly all actives have a fitted effect of over 55% in size
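Image-based DNA-content assay: after two days of treatment, nuclei were labelled with the DNA dye Hoechst and imaged, and hits were compounds raising the count of nuclei showing high fluorescence intensity.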
KB-V1 MDR tox: KB-V1 MDR subline cytotoxicity; 400,000 compounds, 3.4% hits; Potency, µM (top dose mostly 46.1 µM), most hits filed as cytotoxic; AID 1347076; KB-V1 MDR cells viability, CellTiter-Glo, 72 h; note: % is set by controls: 0 for no effect and ±100 for the full control effect; nearly all actives have a fitted effect of over 60% in size
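Compound-treated KB-V1 multidrug-resistant cells, 72 h, 37 degrees C; viability by CellTiter-Glo. Fitted qHTS curves give the values.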
RORgamma inh: ROR gamma (mouse) transcription inhibition. P51450. Drosophila S2 Gal4-RORgamma UAS-luciferase reporter, 20 h. Potency, µM (top dose mostly 53.6 µM), inactives show at the top dose activity change, negative = inhibition, hits mostly inhibitors. 310,000 compounds, 5.4% hits. AID 2551; note: % is set by controls: 0 for no effect and ±100 for the full control effect; nearly all actives have a fitted effect of over 60% in size
Target sequence (P51450 whole entry, looked up, the tested form may be a part): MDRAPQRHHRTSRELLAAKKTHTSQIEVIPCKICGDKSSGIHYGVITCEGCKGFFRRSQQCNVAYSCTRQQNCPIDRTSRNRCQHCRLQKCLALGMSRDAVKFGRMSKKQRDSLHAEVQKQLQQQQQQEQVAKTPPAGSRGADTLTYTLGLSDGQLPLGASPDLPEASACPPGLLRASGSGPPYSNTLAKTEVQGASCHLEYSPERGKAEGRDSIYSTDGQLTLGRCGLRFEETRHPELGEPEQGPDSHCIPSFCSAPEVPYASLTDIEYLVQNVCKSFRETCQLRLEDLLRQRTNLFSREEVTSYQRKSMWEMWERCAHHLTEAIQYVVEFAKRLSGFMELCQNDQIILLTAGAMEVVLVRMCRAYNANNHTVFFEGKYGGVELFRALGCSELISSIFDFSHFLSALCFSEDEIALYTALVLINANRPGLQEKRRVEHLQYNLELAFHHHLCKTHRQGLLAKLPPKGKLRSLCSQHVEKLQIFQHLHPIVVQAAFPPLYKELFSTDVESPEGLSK
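Stably transfected Drosophila Schneider cells are the test system, with ROR gamma fused to Gal4 and luciferase under UAS control; luminescence is read after 20 hr of 700 uM copper sulfate induction at ambient temperature.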
Gal4-VP16 FLuc: Gal4-VP16 reporter inhibition counter-screen; Potency, µM (top dose mostly 53.6 µM), inactives show top-dose activity, negative = inhibition, actives largely listed as inhibitors; Drosophila S2 Gal4-VP16 UAS-luciferase, luminescence, 20 h; 310,000 compounds, 3.5% hits;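 note: Gal4-VP16 expression switched on by copper sulfate through the metallothionein promoter; % is set by controls: 0 for no effect and ±100 for the full control effect; nearly all actives have a fitted effect of over 50% in size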
* hit, by the source's call; i = inactive; ? = inconclusive; · = not tested or not shown; [ ] = dose if it differs, or a comment. Calls come from the whole dose curve; as a rule, active = well fitted curve in the direction sought with a large enough effect; inconclusive = small, poorly fitted or top-dose-only effect, or another doubt; inactive = no such curve, though single readings can be large; an effect the other way counts as inactive or inconclusive. Potency is the fitted concentration of half-maximal effect.

SMILES | MCF10A rerep | KB-3-1 cytotox | SW480 rerep | KB-V1 MDR tox | RORgamma inh | Gal4-VP16 FLuc
Cc1ccc(C(=O)Oc2ccc(/C=C3\C(=N)N4N=C(N5CCOCC5)SC4=NC3=O)cc2)cc1 | -1% | i | 0% | ? | ? | 13µM*
COc1ccc(C2CC(=O)N(C)c3ccccc3S2)cc1OC (configuration not stated) | ? | i | -1% | ? | 7.9µM* | ?
CC(=O)Nc1sc2c(c1C#N)CCC2 | -29% | i | 0% | i | 23% | 28%
CCOC(=O)c1cnc(SCc2ccc(C(C)(C)C)cc2)nc1N | 15% | 23µM* | 13% | ? | ? | 9%
O=C(NCCOCCn1c(=O)oc2ccccc21)Nc1cccc(Cl)c1 | · | i | · | i | · | ·
COC(=O)[C@@]12C[C@@H](CC(=O)N3CCN(C(=O)C4CC4)CC3)C(=O)N(Cc3ccccc3)C1=CCC(C)(C)C2 | · | i | · | ? | · | ·
Cc1c(C(=O)NCc2ccco2)sc(=O)n1Cc1ccc(S(C)(=O)=O)cc1 | · | i | · | i | · | ·
CCOC(=O)c1noc2ncn(Cc3ccc([N+](=O)[O-])cc3)c(=O)c12 | · | i | · | i | · | ·
O=C(Cc1ncc(C(F)(F)F)cc1Cl)N1CCN(c2ccc(F)cc2)CC1 | 4% | i | 1% | i | 32% | 6%
C=Cc1ccc(Cn2c(=O)n(-c3cccc(Cl)c3)c(=O)c3c4c(sc32)CN(C(C)=O)CC4)cc1 | · | ? | · | i | · | ·
COc1cccc(C(=O)NC(=S)Nc2ccc(N3CCCC3)cc2)c1 | 15% | i | -2% | ? | 2µM* | 8.9µM*
CCCn1c(-c2ccc(F)cc2)nc2c(NC3CC4CCC(C3)N4C)nc(C)nc21 (configuration not stated) | · | · | · | · | -23% | -8%
Cc1cc(-c2ccc(N=Nc3c(S(=O)(=O)O)cc4cc(S(=O)(=O)O)cc(N)c4c3O)c(C)c2)ccc1N=Nc1c(S(=O)(=O)O)cc2cc(S(=O)(=O)O)cc(N)c2c1O | -16% | · | -14% | · | 14µM* | 13µM*
COc1cc(Cl)c(NC2=CC(=O)C(=O)c3ccccc32)c(OC)c1 | 3.3µM* | 9.2µM* | 8.2µM* | 8.2µM* | · | ·
COc1ccc(-c2nc(CSCC(=O)NCCc3ccc(OC)c(OC)c3)c(C)o2)cc1 | · | i | · | i | · | ·
NC(=O)Cc1ccc(Nc2nnc(-c3ccccc3)c3ccccc23)cc1 | -7% | i | 3% | i | ? | 22µM*
Cc1cc2ncc(C(N)=O)cn2n1 | 29% | i | 4.1µM* | i | 1% | 2%
COc1ccc(NC(=O)Cn2nnc(-c3ccccc3NC(=O)c3cccs3)n2)cc1 | 15µM* | ? | ? | i | -22% | 3%
Cn1cccc([N+](=O)[O-])c1=O | · | i | · | i | · | ·
CCC(=O)N1CCc2cc(S(=O)(=O)NCCC(=O)Nc3cccc(SC)c3)ccc21 | · | i | · | i | · | ·
Cc1oc(C)c2c(=O)cc(-c3ccc4c(c3)OCO4)cc(OC(=O)c3ccccc3Br)c12 | · | i | · | i | · | ·
CC(=O)c1cccc(NC(=O)COc2ccccc2)c1 | 8% | i | -10% | i | -5%[0.365 µM] | ·
O=C1Nc2ccccc2C(=O)N2CCC[C@@H]12 | · | · | · | · | 15% | 2%
Cc1ccc(S(=O)(=O)N2CCN(c3nc(-c4cccs4)nc4cccnc34)CC2)cc1 | · | i | · | i | · | ·
CCc1cc(C(=O)NC2CCCN(Cc3ccccc3F)C2)n(C)n1 (configuration not stated) | 1% | i | 2.1µM* | ? | ? | ?
SMILES | MCF10A rerep | KB-3-1 cytotox | SW480 rerep | KB-V1 MDR tox | RORgamma inh | Gal4-VP16 FLuc
C/C(=N\NC(=O)C1CC1)c1ccccc1O | 6% | i | 1% | ? | 1µM* | 6.3µM*
COc1cc(/C=N/Nc2nc3ccccc3[nH]2)cc(OC)c1O | ? | i | 15% | i | ? | ?
Cc1ccc(-c2nc(CNC(=O)Nc3ccccc3)c(C)o2)cc1 | · | i | · | i | · | ·
CCn1cc(C(=O)O)c(=O)c2cc(F)c(N3CCN(C(=S)NC(=O)c4ccc(F)cc4)CC3)cc21 | 13% | i | -76% | i | 2.5µM* | 4µM*
c1ccc(-c2ccc(-c3nc(-c4cccnc4)no3)cc2)cc1 | 17% | i | -8% | 16µM* | 31% | -8%
Cc1cccc2sc(NNC(=O)c3cc(-c4cccs4)nc4ccccc34)nc12 | 18µM* | ? | ? | ? | 0.25µM* | 18µM*
CCOC(=O)N1CCC(NC(=O)c2c(C)nn(-c3ccc(C)cc3)c2-n2cccc2)CC1 | · | ? | · | 7.3µM* | · | ·
CSc1ccc(CN2CCC2(C)C(=O)NCc2ccc3c(c2)OCO3)cc1 (configuration not stated) | · | i | · | i | · | ·
CCOC(=O)c1c(C)[nH]c(C(=O)N/N=C/c2cc([N+](=O)[O-])ccc2O)c1C | -1% | 12µM* | 7% | ? | 2.2µM* | ?
O=C(NC(=S)Nc1ccc2c(c1)OCCO2)c1cccc2ccccc12 | 17% | i | 5% | i | 10µM* | ?
Cc1ccc(NC(=O)CCl)c(C)c1 | ? | 16µM* | ? | ? | -20% | -10%
O=C(N/N=C/C1CCCCC1)c1ccccn1 | 0% | i | -10% | i | ? | 0%
Cc1ccc(-c2nnc(SCC(=O)N3CCCc4ccccc43)o2)cc1 | · | i | · | i | · | ·
Nc1nnc(-c2ccccc2)c(-c2ccccc2)n1 | 6% | i | -17% | i | -7% | -5%
CCOC(=O)c1c(C)[nH]c(C)c1C(=O)COC(=O)/C=C/c1ccc(OC)cc1 | 8% | ? | 16µM* | 13µM* | · | ·
Cc1ccc(NC(=O)Cn2c(=O)cc(-c3ccccc3)c3c(C)nn(C)c32)c(Cl)c1 | · | i | · | i | · | ·
Cc1ccc2nc(NC(=O)c3ccccc3F)sc2c1 | 24% | i | 0%[9.22 µM] | ? | 1.3µM* | 7.1µM*
c1csc(-c2cc(N3CCCCC3)c3ccccc3n2)c1 | 21µM* | i | 17% | i | -6% | -20%
COc1ccc(-c2ccc(SCC(=O)NCc3ccco3)nn2)cc1OC | 12% | i | -7% | 9.2µM* | -22%[10 µM] | 3%
CCCN1CCC(NC(=S)Nc2ccc([N+](=O)[O-])cc2)CC1 | 16% | i | -7% | i | -3% | 7%
CCOc1[nH]n(-c2ccccc2)c(=O)c1C=Nc1ccc(C)cc1 | -6% | i | 1% | i | 22% | -6%
O=C(NCCc1ccc(Cl)cc1)c1cnc2sc(N3CCOCC3)nn2c1=O | · | i | · | ? | · | ·

Compound activity as filed in PubChem BioAssay.
